# Reference: PubChem BioAssay AID720487 (Milwaukee Institute for Drug Discovery, 2013)
# The other results are listed elsewhere or left out. Values without a mark were called inactive.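 How the source made its calls: active means fluorescence interference ratio at or above 1.2, signal boosting, or at or below 0.8, signal quenching; inactive means ratio between 0.8 and 1.2.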
# Experiment: signal quenchers or enhancers, Cy5-oligo/SSB – biochemical, E. coli SSB, selected ChemBridge compounds, artefact control for HCV NS3 helicase inhibitor project (AID 720487);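 further: ratio of compound well signal to mean negative control signal so 1 means no effect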
# Settings: Cy5-dT15/E. coli SSB fluorescence interference; at 100 µM; actives lie on both sides
compound,measurement,value
CCOc1cc(C=C2C(=O)NC(=O)NC2=O)cc(Br)c1OCCOc1ccccc1C,fluorescence interference ratio,0.894
